The whole screen tested about 31,000 sequences, of which about 1,400 (4.5%) were called active.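 How the source made its calls: active means median seed-adjusted z-score above 1 or below -1; inactive means the rest.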 Only a selection was taken, and actives are over-represented in it overall.
Test: Novel Modifiers of Survival Motor Neuron (SMN) Protein: Gene Identification via Genome-wide siRNA Screen
Settings: HEK293T SMN2-luciferase reporter, siRNA knockdown, 72 h; actives lie on both sides
From the text: Spinal muscular atrophy (SMA) is the most common neuromuscular autosomal recessive disorder and one of the leading genetic causes of infant death. SMA results from mutations inducing loss of function or deletion in the survival of motor neuron-1 gene (SMN1), leading to deficiency of the survival motor neuron (SMN) protein. Although a second nearly identical gene, SMN2, is retained in humans, its expression primarily produces an aberrantly spliced isoform that is largely unstable and quickly degraded. We performed a genome-wide RNAi screen using a cell-based reporter assay to identify genes and pathways that modulate SMN protein stability. The screen identified over 200 genes that led to the greatest increase or decrease in luciferase expression.
Using HEK293T cells stably expressing a luciferase reporter that combines the promoter and splicing based cassettes in tandem with the major portion of the native SMN2 cDNA with luciferase, we performed a genome-wide RNAi screen to identify modulators of SMN protein levels. Luciferase is expressed when full-length SMN protein is generated with luminescence signal proportional to SMN protein levels. Our luciferase-based reporter assay was used to screen Ambion Silencer Select Human Druggable Genome siRNA library (10418 genes, 3 unique siRNAs per gene) using lipid-based reverse transfection.
Briefly, 1 pmol of each siRNA was spotted to a well of a 384-well plate (Corning, Corning, NY) and 20 microL of serum-free DMEM containing […] of Lipofectamine RNAiMax (Life Technologies, Carlsbad, CA) was then added to each well. Transfected cells were maintained at 37 degrees C in 5% CO2 for 72 hours, 20 microL of ONE-Glo Reagent (Promega) was added to wells for luciferase quantification. Raw luminescence reads were normalized to Ambion(R) Silencer(R) Negative Control #2 siRNA, then log10 transformed. A robust statistical measure of median absolute deviation (MAD) to standardize siRNA activities from each screen. Common Seed Analysis was used to help prioritize clean hits as opposed to those appearing to arise from seed based off-target effects. Candidate modulators were defined as the genes having a MAD score greater than 1.0 or less than -1.0.

Sequence	median seed-adjusted z-score
CAUUCACGGAGAUAAGAAATT against ALDH1L1	0.0289 (inactive)
CCACAGAUGUGCAUAAACATT against NFKB2	-0.132 (inactive)
GGUUGUUGCUGAUAGAGAATT against DPH5	0 (inactive)
CAACAACACCUGUUGCUUUTT against RGS17	-0.627 (inactive)
GGCACUCAGCGCAAGAAGATT against TIGD5	0 (inactive)
CACCAUCUCCGGGAACAGATT against FUT1	0.000845 (inactive)
GGAUUCCCUUCAAGAUAUATT against NUCB2	0.45 (inactive)
GUUGAUAAGUUUUACCGAUTT against ADAM19	0.0996 (inactive)
AGGCUGCGUUUGGACCAGATT against PAPLN	-0.186 (inactive)
CUCCUGUACUCUUCAGAGATT against PTOV1	0.115 (inactive)
GCUUUACAGAAAGCCGUGATT against STRADB	0.21 (inactive)
CCAUAAUGAUAGAGUUUAATT against SLC24A4	0.0358 (inactive)
GGAUGACAGUCUCAUUGCATT against GON4L	0.116 (inactive)
GAAAGCAACUGACACUCUUTT against ATP2C2	-0.302 (inactive)
GCCUCUUUCUGUCAGCAUUTT against SPAG4	-0.219 (inactive)
GGGCACGGGUGAUAUGAAUTT against CTDP1	-2.29 (active)
GGACCAUCGGGAUCAUCAATT against P2RX3	-0.44 (inactive)
CCUUUGCCCUGUUCAAGGATT against CYP17A1	-1.39 (active)
CACUUGGAGUGGUGAAUCATT against NCL	1.33 (active)
CAGAUGCAGCACUCACUUUTT against MMP17	-0.653 (inactive)
GAACUAGCACGCAUCAAGATT against PPM1G	0.073 (inactive)
GGCUUAACCUGGUGAUAAATT against GLUD1	0.156 (inactive)
AGUUCAUGCAAGAUCCAAUTT against BAT1	-1.49 (active)
GAUCCAAUGUAAACGUGGATT against GRLF1	0.0307 (inactive)
GGAAGAAUUCAAUACGGCATT against FOXJ2	-0.627 (inactive)
GCCUGUCCCUAGCAUUGUUTT against CES2	-0.47 (inactive)
GAGUCAGGACAAGAAGAUUTT against PHPT1	1.27 (active)

Sequence	median seed-adjusted z-score
GGAAACCUCUGGACCUCUATT against ARID1A	-1.14 (active)
GAGUCCUAUUACCAGCUCATT against SRM	0 (inactive)
GCACAAGUGCUGAGCCAGATT against LENG9	0.607 (inactive)
CACCUGUACUUAUCCCGAATT against MEGF10	0.622 (inactive)
GACCCAAAGCGGCAGCAAATT against KLRC2	-0.472 (inactive)
GGAAGGUUGCUAUAGUGGATT against SSX2IP	-0.0799 (inactive)
CAACAAUCCUAUAAUUCCATT against UBE2Q2	0.146 (inactive)
CGUCAGCUAUGUAAUGUUUTT against SLC22A7	-0.387 (inactive)
GGCACGGUUUUGGUCGAAATT against FREM2	0.143 (inactive)
CUAUAGAUGUGAUCAGUGUTT against ZNF32	0.034 (inactive)
GCUCGGACUUCAACAACUATT against PPAP2C	-1.12 (active)
GGAGAGCAAUACAUCAUCATT against GLRX2	-0.244 (inactive)
CGGUUACGAUAAUGCGUUATT against ENPP5	-0.0499 (inactive)
GCAUAUUCCAAACUAGUGATT against STARD6	0.0605 (inactive)
GGUCUGUUCUGCAAGCACATT against PARVG	0.321 (inactive)
CGAGAGGUGUAUCAAUAUATT against LIN7A	-1.39 (active)
GAAACUCUCUUCAAGUCUATT against CKB	-0.236 (inactive)
GAAUGAGUUUUGUCAUGGATT against SUV39H2	-0.279 (inactive)
GCGGAAAAGCUGUAUCUAUTT against POLR3E	-0.55 (inactive)
CCAGCUUAGUUCAAUAUGATT against GABRA4	0.549 (inactive)
GAACUAUGGUGCUACUGGATT against ZNF449	0.178 (inactive)
AAUCAAAAGGGAGAACUCATT against HS3ST2	0.133 (inactive)
UCGUUUUUACAGAUGUUAATT against SAP18	2.14 (active)
GGCUUCACCUAAAAACGUATT against BRCA2	0 (inactive)
UCCACUGCCCAAUAAAUAUTT against PYDC1	-1.44 (active)
GCUCAGCAUUGUCUGCAAATT against RNASE6	0.832 (inactive)
CAAAGUAUCGGGUCAUCUATT against DMRTA1	-0.162 (inactive)
